In PubChem BioAssay (NCATS) one finds outcome and Potency data, which are given here for 9 compounds.

The nature of assay [1]: Cell Viability - LYMP2-005 (AID 967). Also: series mostly up to about 92 µM. Summed up:
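qHTS viability screen in LYMP2-005 cells: 24 h at 37 C with compound, ATP luminescence via CellTiter-Glo, AC50 from Hill curves.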

Assay [2] is described as follows: Cell Viability - LYMP2-009 (AID 968). Also: nearly all actives have a fitted effect of over 55% in size. Also: potency is read from the fitted curve at half-maximal effect.
The nature of assay [3]: Cell Viability - LYMP2-011 (AID 969). Also: nearly all actives have a fitted effect of over 60% in size. Also: potency is read from the fitted curve at half-maximal effect. In outline: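 2500 cells/well, 5 hr 37 C; compound added, 24 hr 37 C; CellTiter-Glo 30 min RT; luminescence. qHTS concentration-response, Hill-equation AC50. Tetraoctylammonium bromide positive control.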
A short description of assay [4]: Cell Viability - LYMP2-013 (AID 970). Also: nearly all actives have a fitted effect of over 55% in size. Also: potency is read from the fitted curve at half-maximal effect. Summed up:
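qHTS; 2500 lymphoblastoid cells/well; 5 hr 37 C settle; cpd 24 hr 37 C; CellTiter-Glo, 30 min RT; luminescence. AC50 = Hill fit.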

Assay [5] is described as follows: Cell Viability - LYMP2-015 (AID 971). Also: nearly all actives have a fitted effect of over 55% in size. Also: potency is read from the fitted curve at half-maximal effect. In outline:
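Luminescent ATP read-out (CellTiter-Glo) served as the viability measure after lymphoblastoid cells were exposed to compounds for 24 hours at 37 C. Concentration-response data were fitted with the Hill equation to give AC50.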

Assay [6] in a line: Cell Viability - LYMP2-017 (AID 972). Also: nearly all actives have a fitted effect of over 55% in size. Also: potency is read from the fitted curve at half-maximal effect. Summed up:
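2500 cells/well, 5 h 37 C; cpd 24 h 37 C in complete medium; CellTiter-Glo, 30 min RT; luminescence (ATP). AC50 via Hill fit, qHTS.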

Assay [7] in a line: Cell Viability - LYMP2-019 (AID 973). Also: nearly all actives have a fitted effect of over 55% in size. Also: potency is read from the fitted curve at half-maximal effect. Summed up:
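Luminescent ATP read-out (CellTiter-Glo, 30 min room temperature) served as the viability measure after 24 hr treatment of lymphoblastoid cells at 37 C. Concentration-response data were fitted to the Hill equation for AC50.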

A short description of assay [8]: Cell Viability - LYMP2-021 (AID 974). Also: potency is read from the fitted curve at half-maximal effect. Summed up: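 Plate 2500 lymphoblastoid cells per well and incubate 5 hr at 37 C. Add compounds over a concentration range and incubate 24 hr at 37 C. Add CellTiter-Glo, wait 30 min at room temperature, read luminescence.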
Assay [9] can be described thus: Cell Viability - LYMP2-023 (AID 975). Also: nearly all actives have a fitted effect of over 55% in size. Also: potency is read from the fitted curve at half-maximal effect. In outline: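 2500 cells/well, 5 hr 37 C; cpd 24 hr 37 C; CellTiter-Glo, 30 min RT; luminescence. qHTS conc-response, Hill fit -> AC50. Pos ctrl tetraoctylammonium bromide.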
A short description of assay [10]: Cell Viability - LYMP2-002 (AID 977). Also: potency is read from the fitted curve at half-maximal effect. Summed up:
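Luminescent ATP readout (CellTiter-Glo, 30 min room temperature) after 24 h compound exposure at 37 C of a human lymphoblastoid line, 2500 cells/well. AC50 values derived by standard Hill fitting of qHTS concentration-response data.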

The nature of assay [11]: Cell Viability - LYMP2-006 (AID 978). Also: nearly all actives have a fitted effect of over 60% in size. Also: potency is read from the fitted curve at half-maximal effect. In outline: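 Concentration-dependent loss of intracellular ATP in a human lymphoblastoid line after 24 hr treatment at 37 C was measured by CellTiter-Glo luminescence, with AC50 values obtained from standard Hill-equation modelling.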
Assay [12] can be described thus: Cell Viability - LYMP2-008 (AID 980). Also: nearly all actives have a fitted effect of over 60% in size. Also: potency is read from the fitted curve at half-maximal effect. In outline: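 qHTS, human lymphoblastoid line, 2500 cells/well; 5 hr preincubation, 24 hr compound, 37 C. CellTiter-Glo ATP luminescence. AC50 via Hill equation. Tetraoctylammonium bromide positive control.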
A short description of assay [13]: Cell Viability - LYMP2-010 (AID 981). Also: nearly all actives have a fitted effect of over 55% in size. Also: potency is read from the fitted curve at half-maximal effect. In outline: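 Luminescent ATP signal (CellTiter-Glo) served as the viability read-out. Cells of the human lymphoblastoid line were treated with compound over a concentration range for 24 hours at 37 C, and AC50 values came from Hill-equation modeling.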
Assay [14] is described as follows: Cell Viability - LYMP2-012 (AID 982). Also: potency is read from the fitted curve at half-maximal effect.
The nature of assay [15]: Cell Viability - LYMP2-014 (AID 983). Also: nearly all actives have a fitted effect of over 50% in size. Also: potency is read from the fitted curve at half-maximal effect. Summed up: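 Luminescent ATP signal (CellTiter-Glo, 30 min at room temperature) serves as the viability read-out after 24 hr compound exposure at 37 C. Cells were seeded at 2500 per well and settled 5 hr beforehand.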
Assay [16] can be described thus: Cell Viability - LYMP2-016 (AID 984). Also: nearly all actives have a fitted effect of over 55% in size. Also: potency is read from the fitted curve at half-maximal effect. In outline: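 Acute toxicity in a Coriell human lymphoblastoid line is scored as loss of intracellular ATP over 24 h of treatment in complete medium. CellTiter-Glo signal is fitted across concentrations with the Hill equation to give AC50.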
Assay [17] is described as follows: Cell Viability - LYMP2-018 (AID 985). Also: nearly all actives have a fitted effect of over 50% in size. Also: potency is read from the fitted curve at half-maximal effect. In outline: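 Luminescent ATP signal (CellTiter-Glo, read after 30 min at room temperature) reports viable cells after 24 hr compound treatment at 37 C. Concentration-response data were fitted to the standard Hill equation for AC50.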
The nature of assay [18]: Cell Viability - LYMP2-025 (AID 976). Also: series mostly up to about 92 µM. In outline: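 Seed 2500 LYMP2-025 cells/well; 5 hr at 37 C; add compound; 24 hr at 37 C; add CellTiter-Glo; 30 min RT; read luminescence. AC50 from Hill-modelled concentration-response.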
A short description of assay [19]: Cell Viability - LYMP2-007 (AID 979).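 Also: cells exposed to compound for 24 h before reading; nearly all actives have a fitted effect of over 60% in size.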 Also: potency is read from the fitted curve at half-maximal effect. Summed up: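 Luminescent ATP signal (CellTiter-Glo) serves as the viability read-out after 24 hr compound treatment of lymphoblastoid cells in complete medium at 37 C. Concentration-response data were fitted to the Hill equation to give AC50 values.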

Inconclusive results are not listed. The source made the active and inactive calls. Calls follow the shape of the dose curve; as a rule, active = well fitted curve in the direction sought with a large enough effect; inconclusive = small, poorly fitted or top-dose-only effect, or another doubt; inactive = no such curve, though single readings can be large; an effect the other way counts as inactive or inconclusive.

Turning to `FB(F)F`, the outcome in assay [1] was inactive. The Potency result in assay [2], in [3], in [4], in assay [5], in assay [6] and in assay [7] was “inactive” in each case. Moreover, the Potency result in assay [8], in [9], in assay [10], in assay [11], in [12] and in [13] was “inactive” in each case. The Potency result in assay [14], in [15], in [16] and in assay [17] was “inactive” throughout.

`COC(=O)c1ccccc1`: the Potency result in assay [2], in [3], in assay [4], in assay [5], in [6] and in [7] was “inactive” in each case. For the same compound, the Potency result in assay [8], in [9], in assay [18], in [11], in [19] and in assay [12] was “inactive” in each case. For the same compound, the Potency entry in assay [13], in assay [15], in assay [16] and in [17] was “inactive” each time.

As to `ON=C1CCCCC1`, the call in [1] was inactive. The Potency result in [2], in assay [3], in [4], in assay [7], in [8] and in [9] was “inactive” each time. The Potency result in [18], in assay [10], in [11], in [19], in [12] and in assay [13] was “inactive” in each case. Further, the Potency entry in assay [14], in [15], in assay [16] and in [17] was “inactive” in each case.

With `CC(=O)Nc1ccc(C)cc1`, the Potency result in [2], in [3], in [4], in assay [5], in [6] and in [7] was “inactive” each time. Moreover, the Potency entry in [8], in assay [9], in assay [18], in assay [11], in assay [19] and in [12] was “inactive” throughout. The Potency result in assay [13], in [14], in assay [15], in [16] and in [17] was “inactive” in each case.

Turning to `COc1cccc2sc(N)nc12`, the Potency entry in assay [2], in assay [3], in assay [4], in [5], in [7] and in [9] was “inactive” in each case. Moreover, the Potency result in assay [18], in assay [11], in [19], in assay [12], in assay [13] and in assay [14] was “inactive” in each case. Moreover, the Potency result in assay [15], in [16] and in [17] was “inactive” in each case.

Take `O=[N+]([O-])c1ccccc1CCO`: the Potency result in assay [2], in assay [3], in [4], in [5], in assay [6] and in assay [7] was “inactive” in each case. Further, the Potency result in assay [8], in assay [9], in [18], in assay [10], in assay [11] and in [12] was “inactive” in each case. Moreover, the Potency entry in assay [13], in [14], in assay [15], in [16] and in [17] was “inactive” each time.

Turning to `Cc1ccc(Cl)cc1N`, the Potency result in assay [2], in assay [3], in assay [4], in [5], in assay [6] and in assay [7] was “inactive” throughout. For the same compound, the Potency result in assay [8], in assay [9], in assay [18], in [11], in [19] and in assay [12] was “inactive” each time. In addition, the Potency result in assay [13], in [14], in assay [15], in [16] and in [17] was “inactive” in each case.

As for `CCCCC/C=C/C=C/C=O`, the Potency in assay [2] was 39.8 µM (active); in assay [3], 39.8 µM (active); in assay [4], 50.1 µM (active); in assay [5], 31.6 µM (active); in assay [6], 31.6 µM (active); in assay [7], 50.1 µM (active). Further, the Potency in [8] was 39.8 µM (active); in assay [9], 50.1 µM (active); in assay [10] it was 50.1 µM (active); in assay [11], 50.1 µM (active); in assay [19] it was 39.8 µM (active); in [12] it was 39.8 µM (active). The Potency in assay [13] was 39.8 µM (active); in assay [14] it was 50.1 µM (active); in assay [15] it was 50.1 µM (active); in assay [16], 50.1 µM (active); in [17] it was 79.4 µM (active).

Regarding `C=C(C)C1CC=C(C)C(OC(C)=O)C1` (stereo unspecified), the Potency entry in assay [2], in [3], in assay [4], in assay [5], in [6] and in assay [7] was “inactive” throughout. Moreover, the Potency entry in assay [8], in assay [9], in assay [18], in assay [10], in [11] and in assay [19] was “inactive” each time. In addition, the Potency entry in assay [12], in [13], in assay [14], in [15], in [16] and in assay [17] was “inactive” throughout.
